A selection: hits, their analogues and other compounds. The true share with any hit is near 11%.
G9a inh: qHTS Assay for Inhibitors of Histone Lysine Methyltransferase G9a; Potency, µM (highest dose often 102 µM), inactives show at the top dose activity, negative = inhibition, actives largely listed as inhibitors; actives 8.8% (n = 350,000); Histone-lysine N-methyltransferase EHMT2 (Homo sapiens), Q96KQ7; AID 504332, 2011; G9a H3K9 monomethylation, AlphaScreen, 2 h; note: potency is the fitted concentration of half-maximal effect; nearly all actives have a fitted effect of over 75% in size
Target sequence (Q96KQ7 913-1193 limits assumed): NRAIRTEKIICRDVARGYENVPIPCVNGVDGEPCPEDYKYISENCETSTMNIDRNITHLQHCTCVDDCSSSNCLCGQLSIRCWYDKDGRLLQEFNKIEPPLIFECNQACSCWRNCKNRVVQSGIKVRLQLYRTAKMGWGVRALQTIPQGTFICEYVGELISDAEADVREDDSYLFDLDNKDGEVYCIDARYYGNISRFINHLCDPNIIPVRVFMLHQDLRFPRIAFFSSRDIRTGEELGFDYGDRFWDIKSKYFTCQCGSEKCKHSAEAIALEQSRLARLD
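Signal arises when biotinylated H3K9 peptide, once monomethylated, bridges streptavidin donor and antibody-captured acceptor beads. Enzyme at 20 nM was preincubated 15 min with test compounds; peptide 500 nM and SAM 20 uM then reacted for 2 h.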
Tau ThT inhib: qHTS for Inhibitors of Tau Fibril Formation, Thioflavin T Binding; Potency, µM (highest dose often 57.4 µM), for the others: at the top dose activity, negative = inhibition, most hits filed as inhibitors; Microtubule-associated protein tau (Homo sapiens), P10636; AID 1460, 2008; recombinant tau K18 P301L, heparin-induced fibrillization, ThT fluorescence; actives 2.1% (n = 270,000); note: potency is the fitted concentration of half-maximal effect; nearly all actives have a fitted effect of over 55% in size
Target sequence (P10636 561-689 P618L limits assumed): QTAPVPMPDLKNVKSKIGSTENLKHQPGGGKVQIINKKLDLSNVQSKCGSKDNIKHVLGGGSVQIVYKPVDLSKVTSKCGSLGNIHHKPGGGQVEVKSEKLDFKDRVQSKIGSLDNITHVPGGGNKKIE
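ThT emission at 510 nm, taken 1 hr after adding 30 uM dye, quantifies aggregates formed when 20 uM heparin acts on human tau K18 P301L for 6 hr at 37 C.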
Sfp inh: qHTS Assay for Inhibitors of Bacillus subtilis Sfp phosphopantetheinyl transferase (PPTase). Biochemical Sfp PPTase activity, qHTS. 4'-phosphopantetheinyl transferase ffp (Bacillus subtilis), Q9F4F7. Potency, µM, without a hit: largest response in the series, negative = inhibition, actives largely listed as inhibitors. actives 3.5% (n = 310,000);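 note: the enzyme is Sfp with the accession as filed and its product quenches rhodamine fluorescence; potency is the fitted concentration of half-maximal effect; 0% = enzyme reaction without inhibitor and -100% = no enzyme wells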
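Reaction rates are the 30-min fluorescence difference (ex 525, em 598 nm) in wells containing 15 nM Sfp, 5 uM rhodamine-CoA and 12.5 uM BHQ-2-YbbR at pH 7.6 with 10 mM MgCl2.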
FBPA coupling cs: qHTS Assay for Inhibitors of Fructose-1,6-bisphosphate Aldolase from Giardia Lamblia: Coupling assay counterscreen | actives 0.67% (n = 290,000) | coupling enzyme system counterscreen, AmpLite Red fluorescence | activity change, negative = inhibition, % at 58.2 µM, hits read low; in the data active = activity change below about -30%
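Compounds tested against the coupling enzymes alone at 57.5 uM final; readout was AmpLite Red fluorescence (525/598 nm) after 20 min at RT.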
Tau fibril FP: qHTS for Inhibitors of Tau Fibril Formation, Fluorescence Polarization. K18 P301L tau heparin fibrillization, Alexa594 FP, 6 h. Potency, µM (highest dose often 57.7 µM), for inactives: at the highest dose activity, negative = inhibition, usual class: inhibitors. actives 0.39% (n = 280,000); note: potency is the fitted concentration of half-maximal effect; nearly all actives have a fitted effect of over 55% in size
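Quantitative HTS format: compounds meet 15 uM recombinant K18 P301L tau and Alexa 594-tau tracer in 100 mM sodium acetate pH 7; 20 uM heparin triggers fibrillization at 37 C over 6 hr; FP gives the signal.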
Tau fluor cs: Counterscreen qHTS for Inhibitors of Tau Fibril Formation, Fluorescence Polarization | Potency, µM (doses to about 57.7 µM), for inactives: at the top dose activity change, negative = decrease | tau K18 P301L Alexa594 fluorescence, heparin fibrillization | AID 1463, 2008 | actives 0.93% (n = 280,000); note: potency is the fitted concentration of half-maximal effect; nearly all actives have a fitted effect of over 55% in size
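Human tau K18 P301L (15 uM unlabeled, 0.24 uM Alexa 594-labeled) in 100 mM sodium acetate pH 7 with 20 uM heparin, 6 hr at 37 C. ThT 30 uM added, 1 hr ambient; Alexa 594 FP and total fluorescence read at 555/632 nm.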
Active calls of the source: *; [ ] = remark or other dose. Unless noted, calls come from the whole dose curve; as a rule, active = well fitted curve in the direction sought with a large enough effect; inconclusive = small, poorly fitted or top-dose-only effect, or another doubt; inactive = no such curve, though single readings can be large; an effect the other way counts as inactive or inconclusive. Unless noted, % is set by controls: 0 for no effect and ±100 for the full control effect.

How did CCN1CCN(c2ccc(NC(=O)Cc3ccccc3)cc2)CC1 do in these assays?
G9a inh: -33%[12.7 µM]; Tau ThT inhib: -9%; Sfp inh: 9%; FBPA coupling cs: 4; Tau fibril FP: 0%; Tau fluor cs: -2%

How did COc1ccc(C2=NN(C(C#N)c3ccc(OC)c(OC)c3)C(c3ccccc3)C2)cc1 (centres undefined) do in these assays?
G9a inh: inconclusive; Tau ThT inhib: inconclusive; Sfp inh: -18%; FBPA coupling cs: -2; Tau fibril FP: inconclusive; Tau fluor cs: inconclusive

What do the screens show for `CN1CCN(C(=S)c2cn(Cc3ccccc3F)c3ccccc23)CC1`?
G9a inh: 40µM*; Tau ThT inhib: -2%; Sfp inh: -8%; FBPA coupling cs: 0; Tau fibril FP: 10%; Tau fluor cs: -12%

Results for CC[C@]1(O)C[C@@H]2CN(CCc3c([nH]c4ccccc34)[C@](C(=O)OC)(c3cc4c(cc3OC)N(C)[C@H]3[C@](O)(C(=O)OC)[C@@H](C(=O)OC)[C@@]5(CC)C=CCN6CC[C@@]43[C@@H]65)C2)C1 ?
Tau ThT inhib: -17%; Sfp inh: -24%; FBPA coupling cs: -1; Tau fibril FP: -12%; Tau fluor cs: -14%

Results for CCOC(=O)c1ccc(N2CCN(c3ccc(F)cc3)CC2)c(NC(=O)Nc2ccc(CC)cc2)c1 ?
G9a inh: -4%[59 µM]; Tau ThT inhib: 8%; Tau fibril FP: 9%; Tau fluor cs: 14%

Results for C/C(=N/NS(=O)(=O)c1cccc([N+](=O)[O-])c1)c1c[nH]c2ccccc12 ?
G9a inh: 25µM*; Sfp inh: -26%

What do the screens show for `Cc1[nH]c2c(C)cccc2c1CCNC(=O)c1ccc2c(c1[N+](=O)[O-])C(=O)c1ccccc1C2=O`?
G9a inh: 14%[59 µM]; Tau ThT inhib: inconclusive; Sfp inh: 8%; FBPA coupling cs: -31*; Tau fibril FP: 6%; Tau fluor cs: 7.9µM*[quencher]

How did O=C(NC(=S)Nc1cnc2ccccc2c1)c1ccccc1 do in these assays?
G9a inh: inconclusive; Tau ThT inhib: -14%; Sfp inh: 56µM*; FBPA coupling cs: 0; Tau fibril FP: -1%; Tau fluor cs: 0%

How did O=C(CN1CCN(C(=O)C2CCCO2)CC1)Nc1ccc(Cl)c(Cl)c1 (centres undefined) do in these assays?
G9a inh: 79µM*; Sfp inh: 11%; FBPA coupling cs: 0

How did CCOc1ccc(CN(C)CCc2ccccn2)cc1 do in these assays?
G9a inh: 18µM*; Tau ThT inhib: -4%; Sfp inh: inconclusive; FBPA coupling cs: -1; Tau fibril FP: -3%; Tau fluor cs: 2%

Results for COc1ccc2c(=O)c3c(=O)n(Cc4ccco4)c(-c4cc(OC)c(OC)c(OC)c4)nc3oc2c1 ?
G9a inh: inconclusive; Tau ThT inhib: inconclusive; Sfp inh: inconclusive; FBPA coupling cs: -1; Tau fibril FP: -8%; Tau fluor cs: -11%

How did Cc1ccc(/C=c2\sc3nc(-c4ccccc4Br)nn3c2=O)o1 do in these assays?
G9a inh: 3.5µM*; Tau ThT inhib: 28µM*; Sfp inh: inconclusive; FBPA coupling cs: 0; Tau fibril FP: inconclusive; Tau fluor cs: -28%

Results for Cc1cc(C)nc(NS(=O)(=O)c2ccc(NC(=S)NC(=O)c3cccnc3)cc2)n1 ?
G9a inh: 50µM*; Tau ThT inhib: -1%; Sfp inh: 40µM*; FBPA coupling cs: 0; Tau fibril FP: -9%; Tau fluor cs: -5%

How did COc1ccc(NC(=S)N(CCc2c(C)[nH]c3ccccc23)Cc2cccnc2)cc1 do in these assays?
G9a inh: 71µM*; Tau ThT inhib: inconclusive; Sfp inh: 2%; FBPA coupling cs: 1; Tau fibril FP: 8%; Tau fluor cs: inconclusive

How did O=C(O)/C(=C\c1ccc(Cl)c([N+](=O)[O-])c1)c1ccc(S(=O)(=O)N2CCCCC2)s1 do in these assays?
G9a inh: 45µM*; Tau ThT inhib: inconclusive; Sfp inh: 45µM*; FBPA coupling cs: 5; Tau fibril FP: 7%; Tau fluor cs: -9%

How did CCN(C(=O)CSc1nc2ccccc2n1CC(=O)Nc1cccc(C#N)c1)c1ccccc1 do in these assays?
G9a inh: -32%[59 µM]; Tau ThT inhib: 4%; Tau fibril FP: -10%; Tau fluor cs: inconclusive

Results for O=C(O/N=C\c1ccc(N2CCOCC2)c([N+](=O)[O-])c1)c1ccc(F)cc1 ?
G9a inh: inconclusive; Tau ThT inhib: 5µM*; Sfp inh: 6%; FBPA coupling cs: -2; Tau fibril FP: -1%; Tau fluor cs: -20%

Results for Cn1c(CNc2cccc(Cl)c2)nnc1SCC#N ?
G9a inh: 5%[59 µM]; Tau ThT inhib: -4%; Sfp inh: 26%; FBPA coupling cs: 0; Tau fibril FP: 0%; Tau fluor cs: -8%

How did CCCOc1ccc(CSc2ncn[nH]2)cc1 do in these assays?
G9a inh: 13µM*; Tau ThT inhib: -11%; Sfp inh: 10%; FBPA coupling cs: 0; Tau fibril FP: 3%; Tau fluor cs: -2%

How did Cn1nc(C(=O)Nc2c(-c3ccccc3)nc3sccn23)c2ccccc2c1=O do in these assays?
G9a inh: -13%[59 µM]; Tau ThT inhib: -14%; Sfp inh: 40µM*; FBPA coupling cs: -2; Tau fibril FP: inconclusive; Tau fluor cs: -26%

How did COc1cccc2cc(C(=O)C3=C(O)C(=O)N(CCN4CCOCC4)C3c3ccc(C)o3)oc12 (centres undefined) do in these assays?
G9a inh: 32µM*; Sfp inh: -15%; FBPA coupling cs: -1

What do the screens show for `O=C1/C(=C/c2ccc(C(=O)O)cc2)CCC/C1=C\c1ccc(C(=O)O)cc1`?
G9a inh: -44%[59 µM]; Tau ThT inhib: 10µM*; Sfp inh: -26%; FBPA coupling cs: 15; Tau fibril FP: inconclusive; Tau fluor cs: -9%

How did CCN(c1ccc(NC(=O)COC(=O)c2ccc(S(=O)(=O)N3CCCC3)cc2)cc1)C(C)C do in these assays?
G9a inh: inconclusive; Tau ThT inhib: 1%; Sfp inh: -6%; FBPA coupling cs: -1; Tau fibril FP: 6%; Tau fluor cs: inconclusive

Results for c1coc(-c2nc3ccccc3nc2-c2ccco2)c1 ?
G9a inh: 8.9µM*; Tau ThT inhib: 16µM*; Sfp inh: 14µM*; FBPA coupling cs: -38*; Tau fibril FP: inconclusive; Tau fluor cs: inconclusive

How did COCCNC(=O)c1ccc(CS(=O)(=O)c2ccccc2OC)o1 do in these assays?
G9a inh: inconclusive; Sfp inh: -12%; FBPA coupling cs: -2

What do the screens show for `CCOc1cc(-c2ccc(OC(=O)c3ccc(OC)cc3)c(OC)c2)cc(=O)c2c(C)oc(C)c12`?
G9a inh: 16µM*; Tau ThT inhib: inconclusive; Tau fibril FP: -13%; Tau fluor cs: -24%

Screening results (PubChem)
